Results published in PubChem BioAssay (NCI).
The panel holds about 83,000 compounds, 20% with a hit somewhere; the sample as a whole holds those more often.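 Method: cells in 96-well plates; compound added at one concentration; 48 h incubation; percent growth measured; values under 10 scored active.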 Values without a mark were called inactive. Calls of active or inactive are those of the source.

Key:
Test in all cases: NCI-60 one-dose screen, 48 h (100 = growth as untreated, 0 = no growth, -100 = all killed)
Settings in all cases: 10 µM unless noted
DU-145 prostate = system: DU-145 prostate
K-562 leukemia = system: K-562 leukemia
MALME-3M melanoma = system: MALME-3M melanoma
MDA-MB-231 breast = system: MDA-MB-231 breast
RXF 393 renal = system: RXF 393 renal
SF-268 CNS = system: SF-268 CNS
SF-295 CNS = system: SF-295 CNS
SF-539 CNS = system: SF-539 CNS
UACC-257 melanoma = system: UACC-257 melanoma
M14 melanoma = system: M14 melanoma
HCT-15 colon = system: HCT-15 colon
HT29 colon = system: HT29 colon
SNB-19 CNS = system: SNB-19 CNS
U251 CNS = system: U251 CNS
PC-3 prostate = system: PC-3 prostate
SK-MEL-5 melanoma = system: SK-MEL-5 melanoma
UACC-62 melanoma = system: UACC-62 melanoma
LOX IMVI melanoma = system: LOX IMVI melanoma
SK-MEL-28 melanoma = system: SK-MEL-28 melanoma

C#Cc1cccc(Nc2ncnc3ccc(NC(=O)c4ccccc4)cc23)c1
growth (DU-145 prostate): 50.9%
growth (K-562 leukemia): 63.6%
growth (MALME-3M melanoma): 104%
growth (MDA-MB-231 breast): 95.6%
growth (RXF 393 renal): 58.5%
growth (SF-268 CNS): 74.7%
growth (SF-295 CNS): 89.7%
growth (SF-539 CNS): 90.5%
growth (UACC-257 melanoma): 99.6%
growth (M14 melanoma): 90.6%
growth (HCT-15 colon): 65.3%
growth (HT29 colon): 82.4%
growth (SNB-19 CNS): 89.5%
growth (U251 CNS): 85.4%
growth (PC-3 prostate): 75.8%
growth (SK-MEL-5 melanoma): 95.5%
growth (UACC-62 melanoma): 95.2%
growth (LOX IMVI melanoma): 81.7%
growth (SK-MEL-28 melanoma): 93.9%

O=C(/C(=C/c1ccc([N+](=O)[O-])cc1)SCc1ccc(Cl)cc1)c1ccc(F)cc1
growth (DU-145 prostate): 86.3%
growth (K-562 leukemia): 1.3% (active)
growth (MALME-3M melanoma): 85.7%
growth (MDA-MB-231 breast): 56.3%
growth (RXF 393 renal): 92%
growth (SF-268 CNS): 76.1%
growth (SF-295 CNS): 84.9%
growth (SF-539 CNS): 88.6%
growth (UACC-257 melanoma): 92.5%
growth (M14 melanoma): 47.3%
growth (HCT-15 colon): -16.5% (active)
growth (HT29 colon): -2.26% (active)
growth (SNB-19 CNS): 35.6%
growth (U251 CNS): -9.2% (active)
growth (PC-3 prostate): 41.4%
growth (SK-MEL-5 melanoma): 69.9%
growth (UACC-62 melanoma): 33.8%
growth (SK-MEL-28 melanoma): 95.8%

C#C[C@@]1(O)[C@@H](CO)O[C@@H](n2cc(Cl)c3c(N)ccnc32)[C@@H]1O
growth (DU-145 prostate): 56.1%
growth (K-562 leukemia): 42.8%
growth (MALME-3M melanoma): 82.3%
growth (MDA-MB-231 breast): 57.4%
growth (RXF 393 renal): 106%
growth (SF-268 CNS): 87.4%
growth (SF-295 CNS): 81.9%
growth (SF-539 CNS): 89.3%
growth (UACC-257 melanoma): 89.2%
growth (M14 melanoma): 85.3%
growth (HCT-15 colon): 50.8%
growth (HT29 colon): 38.7%
growth (SNB-19 CNS): 89.9%
growth (U251 CNS): 16%
growth (PC-3 prostate): 36.7%
growth (SK-MEL-5 melanoma): 70.8%
growth (UACC-62 melanoma): 105%
growth (LOX IMVI melanoma): 42%
growth (SK-MEL-28 melanoma): 100%

C=C1C(=O)O[C@H]2[C@H]1CC/C(COC(=O)n1ccnc1)=C\CC[C@@]1(C)O[C@@H]21
growth (DU-145 prostate): 96.8%
growth (K-562 leukemia): 86.7%
growth (MALME-3M melanoma): 90.8%
growth (MDA-MB-231 breast): 95.9%
growth (RXF 393 renal): 102%
growth (SF-268 CNS): 110%
growth (SF-295 CNS): 100%
growth (SF-539 CNS): 102%
growth (UACC-257 melanoma): 90.7%
growth (M14 melanoma): 84.3%
growth (HCT-15 colon): 83.5%
growth (HT29 colon): 100%
growth (SNB-19 CNS): 99%
growth (U251 CNS): 99.1%
growth (PC-3 prostate): 90.1%
growth (SK-MEL-5 melanoma): 98.5%
growth (UACC-62 melanoma): 91.6%
growth (LOX IMVI melanoma): 90.4%
growth (SK-MEL-28 melanoma): 102%

CC(C)Cc1cc(CNC(=O)C2[C@H]3CN(C(=O)c4ccccc4)C[C@@H]23)nn1-c1ccccc1 (stereo not given in full)
growth (DU-145 prostate): 100%
growth (K-562 leukemia): 80.9%
growth (MALME-3M melanoma): 86.6%
growth (MDA-MB-231 breast): 103%
growth (RXF 393 renal): 99.8%
growth (SF-268 CNS): 94.4%
growth (SF-295 CNS): 101%
growth (SF-539 CNS): 96.8%
growth (UACC-257 melanoma): 73.4%
growth (M14 melanoma): 95.5%
growth (HCT-15 colon): 99.3%
growth (HT29 colon): 66.5%
growth (SNB-19 CNS): 107%
growth (U251 CNS): 90.1%
growth (PC-3 prostate): 90.8%
growth (SK-MEL-5 melanoma): 99%
growth (UACC-62 melanoma): 88.2%
growth (LOX IMVI melanoma): 91.9%
growth (SK-MEL-28 melanoma): 93.5%

Nc1cc(N)nc(SCC(=O)O)n1
growth (DU-145 prostate): 104%
growth (K-562 leukemia): 101%
growth (MALME-3M melanoma): 103%
growth (MDA-MB-231 breast): 95.4%
growth (RXF 393 renal): 115%
growth (SF-268 CNS): 101%
growth (SF-295 CNS): 106%
growth (SF-539 CNS): 102%
growth (UACC-257 melanoma): 84.8%
growth (M14 melanoma): 102%
growth (HCT-15 colon): 110%
growth (HT29 colon): 85.1%
growth (SNB-19 CNS): 100%
growth (U251 CNS): 93.4%
growth (PC-3 prostate): 89.9%
growth (SK-MEL-5 melanoma): 99.8%
growth (UACC-62 melanoma): 99.1%
growth (LOX IMVI melanoma): 97.4%
growth (SK-MEL-28 melanoma): 106%

CCOC(=O)c1ccc(Nc2ncnc3ccc(NC(=O)c4ccccc4)cc23)cc1
growth (DU-145 prostate): 105%
growth (K-562 leukemia): 71.9%
growth (MALME-3M melanoma): 109%
growth (MDA-MB-231 breast): 98.2%
growth (RXF 393 renal): 80.7%
growth (SF-268 CNS): 91.3%
growth (SF-295 CNS): 95.3%
growth (SF-539 CNS): 101%
growth (UACC-257 melanoma): 103%
growth (M14 melanoma): 93.8%
growth (HCT-15 colon): 78.3%
growth (HT29 colon): 79.6%
growth (SNB-19 CNS): 99.9%
growth (U251 CNS): 94.1%
growth (PC-3 prostate): 83.1%
growth (SK-MEL-5 melanoma): 84.6%
growth (UACC-62 melanoma): 88.9%
growth (LOX IMVI melanoma): 87.8%
growth (SK-MEL-28 melanoma): 89.6%

CC[C@H](Nc1ncnc2nc[nH]c12)c1nc2cccc(CC(=O)c3ccc(C(=O)NO)cc3)c2c(=O)n1-c1ccccc1
growth (DU-145 prostate): 101%
growth (K-562 leukemia): 85.9%
growth (MALME-3M melanoma): 56.2%
growth (MDA-MB-231 breast): 99.9%
growth (RXF 393 renal): 83.5%
growth (SF-268 CNS): 83%
growth (SF-295 CNS): 97.9%
growth (SF-539 CNS): 78.5%
growth (UACC-257 melanoma): 53.5%
growth (M14 melanoma): 92.5%
growth (HCT-15 colon): 102%
growth (HT29 colon): 82%
growth (SNB-19 CNS): 93.2%
growth (U251 CNS): 89.3%
growth (PC-3 prostate): 73.6%
growth (SK-MEL-5 melanoma): 96.6%
growth (UACC-62 melanoma): 79.9%
growth (SK-MEL-28 melanoma): 90.2%

CCOC(=O)C(=Cc1c(-c2ccccc2)[nH]c2ccccc12)C(=O)OCC
growth (DU-145 prostate): 58.7%
growth (K-562 leukemia): -6.49% (active)
growth (MALME-3M melanoma): 95.5%
growth (MDA-MB-231 breast): 63.3%
growth (RXF 393 renal): 51.9%
growth (SF-268 CNS): 60.7%
growth (SF-295 CNS): -10.2% (active)
growth (SF-539 CNS): 88.1%
growth (UACC-257 melanoma): 44.3%
growth (M14 melanoma): 47.8%
growth (HCT-15 colon): 36.5%
growth (HT29 colon): 31%
growth (SNB-19 CNS): 106%
growth (U251 CNS): 52.9%
growth (PC-3 prostate): -16% (active)
growth (SK-MEL-5 melanoma): 41.6%
growth (UACC-62 melanoma): 43.5%
growth (LOX IMVI melanoma): 57.3%
growth (SK-MEL-28 melanoma): 62.5%

Cc1ccc2nc3nc4ccc[nH]c4cc3c2c1
growth (DU-145 prostate): 108%
growth (K-562 leukemia): 111%
growth (MALME-3M melanoma): 101%
growth (MDA-MB-231 breast): 70.3%
growth (RXF 393 renal): 99.6%
growth (SF-268 CNS): 94.1%
growth (SF-295 CNS): 113%
growth (SF-539 CNS): 83.5%
growth (UACC-257 melanoma): 119%
growth (M14 melanoma): 110%
growth (HCT-15 colon): 60.4%
growth (HT29 colon): 76.8%
growth (SNB-19 CNS): 97.3%
growth (U251 CNS): 92.5%
growth (PC-3 prostate): 87.5%
growth (SK-MEL-5 melanoma): 71.7%
growth (UACC-62 melanoma): 94.3%
growth (LOX IMVI melanoma): 97.9%
growth (SK-MEL-28 melanoma): 116%

CN1CCN(S(=O)(=O)O[C@@H]2C(=O)N(c3cc4c5ccccc5ccc4c4ccccc34)[C@H]2c2ccc(F)cn2)CC1
growth (DU-145 prostate): 94.4%
growth (K-562 leukemia): 74.7%
growth (MALME-3M melanoma): 115%
growth (MDA-MB-231 breast): 38.8%
growth (RXF 393 renal): 77.6%
growth (SF-268 CNS): 79.7%
growth (SF-295 CNS): 96.5%
growth (SF-539 CNS): 104%
growth (UACC-257 melanoma): 88.1%
growth (M14 melanoma): 90.9%
growth (HCT-15 colon): 84.8%
growth (HT29 colon): 82%
growth (SNB-19 CNS): 85%
growth (U251 CNS): 78.6%
growth (PC-3 prostate): 63.9%
growth (SK-MEL-5 melanoma): 88.7%
growth (UACC-62 melanoma): 86.5%
growth (LOX IMVI melanoma): 84.5%
growth (SK-MEL-28 melanoma): 113%

N#CC(C#N)=C1NC(c2ccccc2)=C(c2ccccc2)C(c2ccccc2Cl)=C1C#N
growth (DU-145 prostate): 112%
growth (K-562 leukemia): 98.1%
growth (MALME-3M melanoma): 108%
growth (MDA-MB-231 breast): 110%
growth (RXF 393 renal): 121%
growth (SF-268 CNS): 109%
growth (SF-295 CNS): 101%
growth (SF-539 CNS): 108%
growth (UACC-257 melanoma): 75%
growth (M14 melanoma): 106%
growth (HCT-15 colon): 102%
growth (HT29 colon): 80.4%
growth (SNB-19 CNS): 106%
growth (U251 CNS): 103%
growth (PC-3 prostate): 87.8%
growth (SK-MEL-5 melanoma): 105%
growth (UACC-62 melanoma): 102%
growth (LOX IMVI melanoma): 91.5%
growth (SK-MEL-28 melanoma): 114%

CCOCCc1c(O)nc(SC)[nH]c1=O
growth (DU-145 prostate): 107%
growth (K-562 leukemia): 112%
growth (MALME-3M melanoma): 130%
growth (MDA-MB-231 breast): 111%
growth (RXF 393 renal): 161%
growth (SF-268 CNS): 116%
growth (SF-295 CNS): 113%
growth (SF-539 CNS): 93.7%
growth (UACC-257 melanoma): 23.9%
growth (M14 melanoma): 98.9%
growth (HCT-15 colon): 98.2%
growth (HT29 colon): 101%
growth (SNB-19 CNS): 95.9%
growth (U251 CNS): 103%
growth (PC-3 prostate): 91.1%
growth (SK-MEL-5 melanoma): 103%
growth (UACC-62 melanoma): 98.1%
growth (LOX IMVI melanoma): 105%
growth (SK-MEL-28 melanoma): 99.2%
